PubChem BioAssay AID1321 (The Scripps Research Institute Molecular Screening Center, 2008)
Out of some 220,000 compounds screened, about 2,600 (1.2%) were called active.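 How the source made its calls: active means activation above the mean of all tested compounds plus 3 SD, set per screening run (cut at about 8.8% in these data); inactive means the rest.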 Shown is part of a subset that was picked to be rich in actives.

Biological target: Wee1-like protein kinase (Homo sapiens) (UniProt P30291)
Test: Wee1 degradation inhibitors, primary screen, cell-based, HeLa, Wee1K328M-luciferase, luminescence (AID 1321);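 further: cells exposed to compound for 20 h before luminescence read; 0% = DMSO alone and 100% = MG132 at 30 µM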
Settings: HeLa Luc-Wee1K328M stability, at 5 µM, hits give high values, 100% = proteasome inhibitor MG132 effect

SMILES	reporter increase
Cc1csc(/N=C/N(C)C)c1C#N	-2.57% (inactive)
CCn1c(-c2ccncc2)n[nH]c1=S	1.46% (inactive)
O=C(O)CCCCc1nc2ccccc2s1	1.81% (inactive)
CCOc1ccc(-n2cnc3c(=O)[nH]c(N)nc32)cc1	-1.45% (inactive)
CCCCCC(=O)Nc1ccc2oc(-c3ccncc3)nc2c1	-0.09% (inactive)
Nc1nnc(SCn2nnc3ccccc3c2=O)s1	-0.04% (inactive)
Oc1ccc(-c2nnc(Nc3ccccc3)c3ccccc23)cc1	-2.97% (inactive)
Nc1c(C(=O)NCc2ccccc2)sc2nc3c(cc12)C(=O)CCC3	2.8% (inactive)
CCOC(=O)CN(C(=O)COc1nc(C)cc(C)c1C#N)c1ccc(Cl)cc1	-2.18% (inactive)
CC(C)(C)c1cc(P(=O)(c2ccccc2)c2ccccc2)ccc1O	0.95% (inactive)
O=C(COC(=O)c1ccc(F)cc1F)Nc1ncccn1	0.53% (inactive)
CCS(=O)(=O)N1CCC(C(=O)N2CCN(c3ccccc3)CC2)CC1	-1.23% (inactive)
CSCCC(Nc1nc2ccccc2s1)C(=O)O (centres undefined)	1.41% (inactive)
Cc1ccc(S(=O)(=O)/N=C(/NC(=S)Nc2c(C)n(C)n(-c3ccccc3)c2=O)c2ccccc2)cc1	-0.69% (inactive)
COc1cccc(OCC(=O)Nc2ccccc2C(N)=O)c1	0.36% (inactive)
N/C(=N\S(=O)(=O)c1cc(C(F)(F)F)cc(C(F)(F)F)c1)c1cccs1	-2.49% (inactive)
O=C(N/N=C/c1ccco1)c1ccc(C(=O)N/N=C/c2ccco2)o1	-0.09% (inactive)
Cc1ccc(S(=O)(=O)NC(=O)Nc2nc(-c3ccc(F)c(F)c3)cs2)cc1	7.86% (inactive)
CCn1c(=O)c([N+](=O)[O-])c(NCc2ccc3c(c2)OCO3)c2ccccc21	-2.11% (inactive)
CC(C)(C)c1ccc(/C=C/C(=O)NC2CCS(=O)(=O)C2)cc1 (centres undefined)	2.93% (inactive)
CC(C)(C)NC(=O)CN(C(=O)c1csnn1)c1ccccc1-c1ccccc1	10.2% (active)
Cc1cc(O)c(NC(=O)c2ccc(C)c([N+](=O)[O-])c2)cc1C	2.32% (inactive)
COc1ccc(OCC(=O)OCC(=O)Nc2ccc(S(=O)(=O)N3CCCCC3)cc2)cc1	-0.17% (inactive)
CCOc1cc2[nH]c(=S)n(Cc3ccc(C(=O)NCCOC)cc3)c(=O)c2cc1OCC	-1.62% (inactive)
CCCCOC(=O)CCCc1ccc([N+](=O)[O-])cc1[N+](=O)[O-]	12.8% (active)

SMILES	reporter increase
C=CCc1ccc(OCCOc2cccc(/C=N/n3cnnc3)c2)c(OC)c1	0.6% (inactive)
Nc1cccc(S(=O)(=O)Nc2ccc(SC(F)F)cc2)c1	-0.8% (inactive)
O=C(CSc1ccccc1F)NC1CCS(=O)(=O)C1 (centres undefined)	12.3% (active)
CCn1c2ccccc2c2cc(NC(=O)COC(=O)c3cc(S(=O)(=O)N4CCCCC4)ccc3Cl)ccc21	11.6% (active)
O=C(c1cc(COc2c(F)cccc2F)on1)N1CCSCC1	-0.41% (inactive)
Cc1ccc(C(=O)N/N=C\c2cc(Br)c(Br)o2)cn1	1.9% (inactive)
Nc1nc(O)c(CC(=O)O)s1	-1.29% (inactive)
COc1ccc2nc(Nc3nc4cc5c(cc4s3)OCCO5)sc2c1	0.78% (inactive)
O=C(O)Cc1sc(-c2ccc(C(=O)O)cc2)nc1-c1ccccc1	2% (inactive)
Cc1ccc(-c2c[n+](=O)c3c(n2[O-])CCC3)cc1	-1.07% (inactive)
Nc1ccccc1SC(C[N+](=O)[O-])c1ccccc1 (centres undefined)	-0.08% (inactive)
COC(=O)c1cccc([N+](=O)[O-])c1CS(=O)(=O)c1ccc(C)cc1	1.24% (inactive)
O=C(CNCc1ccco1)Nc1cc(S(=O)(=O)N2CCOCC2)ccc1N1CCCC1	-2.01% (inactive)
COc1ccc(CCNS(=O)(=O)c2cccc3cccnc23)cc1OC	-3.35% (inactive)
CCOc1ccc(CN(Cc2ccco2)S(=O)(=O)c2ccc(-n3cnnn3)c(OC)c2)cc1	1.7% (inactive)
N#C/C(=C/c1ccc(-c2ccccc2[N+](=O)[O-])o1)C(=O)NCCN1CCCCC1	-2.23% (inactive)
O=C(Cc1nc2ccccc2[nH]c1=O)c1ccc(Cl)cc1	3.48% (inactive)
COc1ccccc1NC(=O)c1c(Br)cnn1C	3.35% (inactive)
Cc1nn(-c2ccccc2)c(=O)c2noc(C)c12	3.18% (inactive)
N#Cc1ccc(Oc2ccc(C(F)(F)F)cc2NC(=O)c2ccc(F)cc2)cc1	2.35% (inactive)
CN(C)N=Nc1ccc2nc[nH]c2c1	2.5% (inactive)
COc1cc2[nH]c(=S)n(Cc3ccc(F)cc3)c(=O)c2cc1OC	12.6% (active)
CCCSc1ncccc1C(=O)O	5.65% (inactive)
COc1cccc(/C=N/NC(=O)CNC(=O)c2ccc(S(=O)(=O)N3CCOCC3)cc2)c1OC	12.4% (active)
COc1ccc(N2CCN(C(c3cc4ccc(C)cc4[nH]c3=O)c3nnnn3C3CCCC3)CC2)cc1 (centres undefined)	0.68% (inactive)

SMILES	reporter increase
Cc1ccc2[nH]c(=O)c(CC=C(Cl)Cl)c(C)c2c1	-1.17% (inactive)
CCOC(=O)c1cc(Sc2ccccc2N)cc(C(=O)OCC)n1	-2.91% (inactive)
Cc1nnc(SCC(=O)N2CCc3ccccc32)n1-c1ccccc1	4.42% (inactive)
COc1ccc(-c2noc(CSc3ccc(C)cc3)n2)cc1	13.7% (active)
O=C(NCCN1CCOCC1)c1c(F)c(F)c(F)c(F)c1F	-1.64% (inactive)
Cc1cc(C)c2c(n1)nn1c(N3CCOCC3)cc(C)nc21	-0.28% (inactive)
Cc1cccc(NC(=O)/C=C/c2ccc3c(c2)OCO3)n1	9.34% (active)
CCc1ccccc1NC(=O)CSc1nnc(CCNC(=O)OC(C)(C)C)o1	5.87% (inactive)
CN(C)S(=O)(=O)c1cccc(-c2nn(-c3ccccc3)cc2/C=C2\SC(=S)N(CC(=O)O)C2=O)c1	-2.5% (inactive)
Cc1cc(C)nc(NC(=O)/C=C/c2ccc(Cl)cc2)n1	-2.67% (inactive)
Cc1cc(C(=O)CSc2nc(N)cc(=O)[nH]2)c(C)n1Cc1ccco1	2.39% (inactive)
COc1c(N2CCN(C(=S)Nc3ccccc3F)C(C)C2)c(F)cc2c(=O)c(C(=O)O)cn(C3CC3)c12 (centres undefined)	-0.39% (inactive)
CCN(CC)C(=O)c1sc2nc(-c3ccccc3)ccc2c1N	15.4% (active)
O=C(Nc1ccccc1)Nc1nc2ccccc2s1	12.1% (active)
Cc1ccc2c(C)c(C(=O)N3CCC(N4CCC(C(=O)NC5CC5)CC4)CC3)oc2c1	7.23% (inactive)
C/C(O)=C\c1nc(=O)c2c(C)cc(C)nc2n1-c1ccccc1	-1.67% (inactive)
O=C(/C=C/c1ccccc1Cl)Nc1ccc(S(=O)(=O)Nc2ncccn2)cc1	-1.98% (inactive)
c1ccc(-n2ncc3c(N4CCCC4)ncnc32)cc1	5.02% (inactive)
O=C(Nc1ccc(F)cc1)c1cc2c(s1)CCCC2	16.5% (active)
CCN(CC)CCNC(=O)CCCCCn1c(=O)[nH]c2cc(C(=O)OC)ccc2c1=O	-1.39% (inactive)
O=P(O)(CN1CCCCCC1)C1Cc2ccccc2C1	2.27% (inactive)
c1csc(-c2nnc(COc3ncnc4sccc34)o2)c1	1.62% (inactive)
S=c1[nH]nc(-c2ccncc2)n1/N=C/c1ccccc1Cl	-0.32% (inactive)
CCCOC(=O)c1cc2ccccc2oc1=O	-1.59% (inactive)
CCn1c(SCC(=O)c2ccc3ccccc3c2)nnc1-c1cccs1	4.66% (inactive)

SMILES	reporter increase
O=c1ccnc(Nc2ccc(Cl)cc2)[nH]1	1.16% (inactive)
CC(=O)c1ccc(NC(=O)C2CC(=O)Nc3nc4ccccc4n32)cc1 (centres undefined)	11.6% (active)
COc1ccc(-n2ncc3c(N4CCc5ccccc54)ncnc32)cc1	8.86% (active)
CC(=O)Nc1nc(C)c(-c2csc(Nc3ccc(S(N)(=O)=O)cc3)n2)s1	-1.97% (inactive)
CCN(CC)CCOc1ccc2c(c1)C(=NNC(=O)c1ccccn1)c1cc(OCCN(CC)CC)ccc1-2	13% (active)
O=C(/C=C/Nc1ccc(S(=O)(=O)Nc2cnc3ccccc3n2)cc1)c1cccnc1	-0.5% (inactive)
O=C(Nc1cc(C(F)(F)F)ccc1Cl)C(=O)N1CCCCC1	0.04% (inactive)
C/C=C/c1ccc(OCCOc2ccc(C=O)cc2OC)c(OC)c1	0.41% (inactive)
COc1cc(CC(=O)N/N=C/c2ccccc2)c([N+](=O)[O-])cc1OC	10.2% (active)
CC(=O)Nc1cccc([N+](=O)[O-])c1	1.71% (inactive)
COc1ccc(CC(=O)N/N=C(\C)c2ccccn2)cc1	3.82% (inactive)
O=C(Nc1cccc2ncccc12)c1ccc(-c2ccc(Cl)cc2Cl)o1	7.64% (inactive)
O=C1C(Cc2ccc(O)cc2)NC(=S)N1Cc1ccccc1 (centres undefined)	-2.34% (inactive)
COCCN(Cc1cc2cc3c(cc2nc1Cl)OCO3)C(=O)c1cccc(C)c1	-2.99% (inactive)
CCc1ccc2oc(-c3ccc(N)cc3)nc2c1	18.6% (active)
COc1ccc(N=Nc2ccc(O)c(P(=O)(c3ccccc3)c3ccccc3)c2)cc1	2.24% (inactive)
COc1c(C=O)c(CCN(C)C(=O)c2ccc(F)cc2)cc2c1OCO2	0.06% (inactive)
Cc1nnc(CN(C)Cc2cn[nH]c2-c2ccc(-c3ccccc3)cc2)o1	10.8% (active)
CCOc1ccc(OCC)c(NC(=O)C2CCN(S(=O)(=O)c3c(C)noc3C)CC2)c1	11.6% (active)
CC(Sc1nnnn1C1CCCCC1)C(=O)O (centres undefined)	-1.64% (inactive)
CCC(=O)Nc1ccc(C(=O)Nc2cccc(OC)c2)cc1	0.16% (inactive)
CN(C)CCCCCN(C)Cc1cc2ccccc2o1	9.64% (active)
c1cnc(Nc2nc(-c3ccc4ccccc4c3)cs2)nc1	-0.11% (inactive)
CC(C)=NN1C(=O)c2ccccc2NC1(C)C	2.65% (inactive)
